Experimental data taken from PubChem BioAssay (Tox21).
Values joined by “and” are separate entries in the source; they are usually repeats but may differ in a detail not shown here. Identical values can stand only once. Records with an inconclusive call do not appear. Active and inactive are the calls of the source. Calls follow the shape of the dose curve; as a rule, active = well fitted activation curve with a large enough effect in the signal ratio in the repeat runs (not every such curve was filed as active); inconclusive = weak or mixed curves; inactive = flat fitted curve, though single readings scatter; the % refers to the signal ratio.

Assay: qHTS assay to identify small molecule agonists of the TGF-beta/Smad signaling pathway (AID 1346859)
Conditions: SBE-bla HEK293T, TGF-beta/Smad beta-lactamase reporter, 5 h; series mostly up to 76.8 µM
Text: U.S. Tox21 Program National Center for Advancing Translational Sciences [NCATS] NIH Chemical Genomics Center [NCGC] U.S. Environmental Protection Agency [EPA] National Institutes of Environmental Health Sciences [NIEHS] National Toxicology Program [NTP] U.S. Food and Drug Administration [FDA] Tox21 Assay Overview: Transforming growth factor beta (TGF-beta) superfamily consists of a large number of structurally related dimeric proteins that act as hormones or local mediators in regulating a wide range of biological functions. This superfamily includes TGF-betas themselves, the bone morphogenetic proteins (BMPs) and the activins. These ligands induce oligomerization of serine/threonine receptor kinases and phosphorylate the cytoplasmic signaling molecules of Smad protein family. CellSensor SBE-bla HEK 293T cell line (Life Technologies, Carlsbad, CA), responsive to TGF-beta was used to screen Tox21 10K compound library for identification of agonists/antagonists of the Smad signaling pathway. This cell line contains a beta-lactamase reporter gene under control of the Smad binding element (SBE) stably integrated into HEK 293T cells.
Tox21 Assay Protocol Summary: SBE-bla HEK 293T cells were dispensed at 4,000/well in 6 uL of assay medium into black wall/clear-bottom 1536-well plates using a Multidrop Combi (ThermoFisher Scientific, Waltham, MA) dispenser. After the assay plates were incubated at 37 C and 5% CO2 for an overnight, 23 nL of compounds dissolved in DMSO, positive controls or DMSO only was transferred to the assay plate by a Pintool station (Kalypsys, San Diego, CA). The assay plates were incubated at 37 C and 5% CO2 for 5 hr. One uL of LiveBLAzer B/G FRET substrate (Life Technologies) was added using a Flying Reagent Dispenser (Aurora Discovery, San Diego, CA) and the plates were incubated at room temperature for 2 hr. Fluorescence intensity (405 nm excitation, 460 nm and 530 nm emissions) was measured using an Envision plate reader (PerkinElmer, Shelton, CT).
% is scaled to controls: 0 for no effect and ±100 for the full control effect.

| SMILES | outcome | activation |
| --- | --- | --- |
| c1ccc2c(c1)ccc1ccccc12 | inactive |  |
| O=C(Oc1ccccc1)c1ccccc1 | inactive |  |
| ON=C1CCCCC1 | inactive |  |
| CCCCCCCCCCCCCCO | inactive |  |
| Nc1cc([N+](=O)[O-])ccc1O | inactive |  |
| CCCCCCCCCCCCS | inactive |  |
| COc1cc(Cc2cnc(N)nc2N)cc(OC)c1OC | inactive |  |
| c1ccc2scnc2c1 | inactive |  |
| O=C(O)CCCC[C@@H]1SC[C@@H]2NC(=O)N[C@@H]21 | inactive |  |
| CC(c1cc2ccccc2s1)N(O)C(N)=O (stereo not given) | inactive |  |
| C=C(C)C(=O)Nc1ccc(Cl)c(Cl)c1 | inactive |  |
| Cc1occc(=O)c1O | inactive |  |
| O=C(CC(C(=O)OC1CCCCC1)S(=O)(=O)O)OC1CCCCC1 (stereo not given) | inactive |  |
| CCCCCCCCC/C=C/CC1CC(=O)OC1=O (stereo not given) | inactive |  |
| CCCCC(CC)COC(=O)C(C#N)=C(c1ccccc1)c1ccccc1 (stereo not given) | inactive |  |
| O=C(O)[C@H](O)[C@@H](O)[C@H](O)[C@H](O)CO | inactive |  |
| CC(=O)CC(=O)Nc1ccccc1C | inactive |  |
| CCCCCC/C(C=O)=C\c1ccccc1 | inactive |  |
| CCCCCCCC(=O)OC | inactive |  |
| CCCCCC(N)=O | inactive |  |

| SMILES | outcome | activation |
| --- | --- | --- |
| O=[N+]([O-])c1ccc(/C=C/c2ccc([N+](=O)[O-])cc2S(=O)(=O)O)c(S(=O)(=O)O)c1 | inactive |  |
| C=C(C)C(=O)O[C@H]1C[C@@H]2CC[C@@]1(C)C2(C)C | inactive |  |
| C/C=C1/CC2C=CC1C2 (stereo not given) | inactive |  |
| OCC(CO)(CBr)CBr | inactive |  |
| CC1=C(C)S(=O)(=O)CCS1(=O)=O | inactive |  |
| O=P(OC(CCl)CCl)(OC(CCl)CCl)OC(CCl)CCl | inactive |  |
| Cc1ccc(S(N)(=O)=O)cc1 | inactive |  |
| O=C(O)c1ccc2c(c1)C(=O)OC2=O | inactive |  |
| O=C(O)c1ccc(C(=O)O)cc1 | inactive |  |
| O=C(OCCOCCOC(=O)c1ccccc1)c1ccccc1 | inactive |  |
| C=C(C)C(=O)OCCOCCOCCOC(=O)C(=C)C | inactive |  |
| CN(C)CCC(c1ccccc1)c1ccccn1 (stereo not given) | inactive |  |
| CC(=O)CC(=O)Nc1ccccc1 | inactive |  |
| Cc1cc(C)c(C)cc1C | inactive |  |
| CCCCCCCCCCCCCCCO | inactive |  |
| O=C(O)CCCCCCCCCCC(=O)O | inactive |  |
| CCCC(C)=O | inactive |  |
| CCN(CC)CCCC(C)Nc1ccnc2cc(Cl)ccc12 (stereo not given) |  | 1.95% [at 6.97 µM] (inactive) and -1.03% [at 15.8 µM] (inactive) |
| CC(=O)Nc1ccccc1 | inactive |  |
| CC1CCC2CC1C2(C)C (stereo not given) | inactive |  |
